# Measured values: PubChem BioAssay (Tox21)
# Results filed as inconclusive are left out. Active and inactive are the calls of the source. The call rests on the fitted dose curve; in most records, active means well fitted curve in the direction sought with a large enough effect in the repeat runs; inconclusive means weak or mixed curves; inactive means no such curve, though single readings can be large; an effect the other way counts as inactive or inconclusive.
# Assay: qHTS RealTime-Glo MT Cell Viability Assay in HepG2 cells - 24 hour (AID 1224867); further: potency means the concentration at half of the fitted maximal effect
# Conditions: RealTime-Glo luminescence; series mostly up to 76.8 µM; activity change, negative = cytotoxicity: at the top concentration
# Method in brief: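 Viability was tracked continuously by NanoLuc luminescence from prosubstrate reduced by living HepG2 cells, at successive time points over 40 h of compound exposure. Cells with reagent were preincubated 5 h at 37 °C before compound addition.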
# Further: nearly all actives have a fitted effect of over 50% in size.
# On the % scale 0 is the no-effect control and ±100 the full control effect.
Structure (SMILES),"activity change, negative = cytotoxicity",Potency
CCC(O)CO (stereo not drawn),0.179% (inactive),
Nc1cc([N+](=O)[O-])cc(Cl)c1O,-4.69% (inactive),
O=C(Nc1ccc([N+](=O)[O-])cc1)Nc1ccc([N+](=O)[O-])cc1 (tested in a mixture with another compound),-12.4% [at 35.3 µM] (inactive),
c1ccc(-c2nc3ccccc3[nH]2)cc1,-1.43% (inactive),
CC/C=C\C/C=C\C/C=C\CCCCCCCC(=O)OC,0.301% (inactive),
C=CC(=O)OCCOC1C2CCC1C1CC=CC12 (stereo not drawn),3.51% [at 15.8 µM] (inactive),
Cc1ccc(N=Nc2c(O)ccc3ccccc23)c(C)c1,-8.55% [at 35.3 µM] (inactive),
O=c1cc[nH]cc1,7.19% (inactive),
C/C=C/C(=O)OCC(C)C,-0.575% (inactive),
CCCCCCCCCCCC(=O)Cl,3.84% (inactive),
C=C(C)CCO,-0.887% (inactive),
[Cl][Eu]([Cl])[Cl],-22.7% (inactive),
CC(C)=NNC(N)=S,0.563% (inactive),
CCn1c2ccccc2c2ccccc21,0.143% (inactive),
O=C1OCc2ccccc21,2.43% (inactive),
CCOC(=O)[C@H](O)[C@@H](O)C(=O)OCC,-0.114% (inactive),
O=C1OC(=O)c2cc(-c3ccc4c(c3)C(=O)OC4=O)ccc21,-2.18% (inactive),
CCOC=C(C(=O)OCC)C(=O)OCC,-12.6% (inactive),
CC1=CC[C@@H](C(C)(C)O)CC1,1.49% (inactive),

Structure (SMILES),"activity change, negative = cytotoxicity",Potency
C=CC(C)(C)O,2.01% (inactive),
CCOc1nc(F)cc2nc(S(=O)(=O)Nc3c(Cl)cccc3C(=O)OC)nn12,1.27% (inactive),
c1ccc2cc3c4ccccc4c4ccccc4c3cc2c1,-6.95% (inactive),
Cc1c(Cl)c(=O)oc2cc(O)ccc12,-6.2% (inactive),
C=C[Si](C)(C)Cl,-0.615% [at 6.97 µM] (inactive),
CCCCCCCC/C=C\CCCCCCCC(=O)N(CCO)CCO,-17.9% (inactive),
CC(CC(C)(C)C)CC(C)(C)CC(C)(C)C (stereo not drawn),2.32% [at 35.3 µM] (inactive),
CN1CCN(C)CC1,3.06% (inactive),
CCOC(=O)[C@H](C)O,3.29% (inactive),
CC(=O)CC(N)=O,-0.667% (inactive),
CC(=O)[C@]1(O)Cc2c(O)c3c(c(O)c2[C@@H](O[C@H]2C[C@H](N)[C@H](O)[C@H](C)O2)C1)C(=O)c1ccccc1C3=O,,6.01 µM (active)
COCCC(=O)OC,-2.26% (inactive),
O=C(NCc1ncc(C(F)(F)F)cc1Cl)c1c(Cl)cccc1Cl,-13.1% (inactive),
O=C1CCC/C=C\CCCCCCCCCC1,-8.62% (inactive),
Cc1cccc(C)c1C,-2.02% (inactive),
NC(=O)C1CO1 (stereo not drawn),1.19% (inactive),
Nc1ccc(Cl)c([N+](=O)[O-])c1,-1.67% (inactive),
C=C(C)C1CCC(C)CC1O (stereo not drawn),0.188% (inactive),

# Assay: qHTS RealTime-Glo MT Cell Viability Assay in HEK293 cells - 32 hour (AID 1224868); further: potency means the concentration at half of the fitted maximal effect; on activity change, negative = cytotoxic: top concentration of the series differs between compounds
# Conditions: RealTime-Glo luminescence; series mostly up to 76.8 µM; activity change, negative = cytotoxic: at the top concentration
# Method in brief: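 Viability tracked continuously by luminescence as live cells reduce a prosubstrate for NanoLuc; HEK293 cells preincubated 5 h, compound-treated at 37 C, and read at 0, 8, 16, 24, 32 and 40 h.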
Structure (SMILES),"activity change, negative = cytotoxic",Potency
CCC(O)CO (stereo not drawn),3.19% (inactive),
Nc1cc([N+](=O)[O-])cc(Cl)c1O,-7.24% (inactive),
O=C(Nc1ccc([N+](=O)[O-])cc1)Nc1ccc([N+](=O)[O-])cc1 (tested in a mixture with another compound),,4.77 µM (active)
c1ccc(-c2nc3ccccc3[nH]2)cc1,,34.7 µM (active)
CC/C=C\C/C=C\C/C=C\CCCCCCCC(=O)OC,-2.33% (inactive),
C=CC(=O)OCCOC1C2CCC1C1CC=CC12 (stereo not drawn),0.499% [at 15.8 µM] (inactive),
Cc1ccc(N=Nc2c(O)ccc3ccccc23)c(C)c1,-14.5% [at 35.3 µM] (inactive),
O=c1cc[nH]cc1,1.88% (inactive),
C/C=C/C(=O)OCC(C)C,5.68% (inactive),
CCCCCCCCCCCC(=O)Cl,1.96% (inactive),
C=C(C)CCO,-0.654% (inactive),
[Cl][Eu]([Cl])[Cl],-2.72% (inactive),
CC(C)=NNC(N)=S,7.15% (inactive),
CCn1c2ccccc2c2ccccc21,-13.7% (inactive),
O=C1OCc2ccccc21,14.6% (inactive),
CCOC(=O)[C@H](O)[C@@H](O)C(=O)OCC,7.83% (inactive),
O=C1OC(=O)c2cc(-c3ccc4c(c3)C(=O)OC4=O)ccc21,0.556% (inactive),
CCOC=C(C(=O)OCC)C(=O)OCC,3.37% (inactive),
CC1=CC[C@@H](C(C)(C)O)CC1,0.981% (inactive),

Structure (SMILES),"activity change, negative = cytotoxic",Potency
C=CC(C)(C)O,8.03% (inactive),
CCOc1nc(F)cc2nc(S(=O)(=O)Nc3c(Cl)cccc3C(=O)OC)nn12,11.9% (inactive),
c1ccc2cc3c4ccccc4c4ccccc4c3cc2c1,-2.05% (inactive),
Cc1c(Cl)c(=O)oc2cc(O)ccc12,,43.6 µM (active)
C=C[Si](C)(C)Cl,-3.52% [at 6.97 µM] (inactive),
CCCCCCCC/C=C\CCCCCCCC(=O)N(CCO)CCO,,43.5 µM (active)
CC(CC(C)(C)C)CC(C)(C)CC(C)(C)C (stereo not drawn),4.22% [at 35.3 µM] (inactive),
CN1CCN(C)CC1,7.22% (inactive),
CCOC(=O)[C@H](C)O,7.99% (inactive),
CC(=O)CC(N)=O,12.2% (inactive),
CC(=O)[C@]1(O)Cc2c(O)c3c(c(O)c2[C@@H](O[C@H]2C[C@H](N)[C@H](O)[C@H](C)O2)C1)C(=O)c1ccccc1C3=O,,0.0756 µM (active)
COCCC(=O)OC,-0.746% (inactive),
O=C(NCc1ncc(C(F)(F)F)cc1Cl)c1c(Cl)cccc1Cl,,21.9 µM (active)
O=C1CCC/C=C\CCCCCCCCCC1,-6.12% (inactive),
Cc1cccc(C)c1C,5.15% (inactive),
NC(=O)C1CO1 (stereo not drawn),3.83% (inactive),
Nc1ccc(Cl)c([N+](=O)[O-])c1,-18.7% (inactive),
C=C(C)C1CCC(C)CC1O (stereo not drawn),10.6% (inactive),

# Assay: A CellTox Green Cytotoxicity Assay to monitor cytotoxicity in HEK293 cells - 0 hour (AID 1224869)
# Conditions: CellTox Green fluorescence; series mostly up to 76.8 µM; cytotoxicity: at the top concentration
# Method in brief: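 Each value comes from one timepoint of a single continuous run in which HEK293 cells with CellTox Green were exposed to compound for up to 40 h at 37 C, dye fluorescence rising with cell death.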
row,Structure (SMILES),cytotoxicity
1,CCC(O)CO (stereo not drawn),-2.79% (inactive)
2,Nc1cc([N+](=O)[O-])cc(Cl)c1O,-0.896% (inactive)
3,O=C(Nc1ccc([N+](=O)[O-])cc1)Nc1ccc([N+](=O)[O-])cc1 (tested in a mixture with another compound),3.09% [at 35.3 µM] (inactive)
4,c1ccc(-c2nc3ccccc3[nH]2)cc1,-1.26% (inactive)
5,CC/C=C\C/C=C\C/C=C\CCCCCCCC(=O)OC,-8.84% (inactive)
6,C=CC(=O)OCCOC1C2CCC1C1CC=CC12 (stereo not drawn),-3.9% [at 15.8 µM] (inactive)
7,Cc1ccc(N=Nc2c(O)ccc3ccccc23)c(C)c1,-7.82% [at 35.3 µM] (inactive)
8,O=c1cc[nH]cc1,0.657% (inactive)
9,C=C(C)CCO,0.463% (inactive)
10,CC(C)=NNC(N)=S,-6.02% (inactive)
11,CCn1c2ccccc2c2ccccc21,-8.91% (inactive)
12,O=C1OCc2ccccc21,-16.5% (inactive)
13,CCOC(=O)[C@H](O)[C@@H](O)C(=O)OCC,1.17% (inactive)
14,O=C1OC(=O)c2cc(-c3ccc4c(c3)C(=O)OC4=O)ccc21,2.47% (inactive)
15,CCOC=C(C(=O)OCC)C(=O)OCC,0.393% (inactive)
16,CC1=CC[C@@H](C(C)(C)O)CC1,0.238% (inactive)
17,C=CC(C)(C)O,-5.25% (inactive)

row,Structure (SMILES),cytotoxicity
1,CCOc1nc(F)cc2nc(S(=O)(=O)Nc3c(Cl)cccc3C(=O)OC)nn12,0.497% (inactive)
2,c1ccc2cc3c4ccccc4c4ccccc4c3cc2c1,-3.68% (inactive)
3,Cc1c(Cl)c(=O)oc2cc(O)ccc12,-6.05% (inactive)
4,C=C[Si](C)(C)Cl,-1.84% [at 6.97 µM] (inactive)
5,CCCCCCCC/C=C\CCCCCCCC(=O)N(CCO)CCO,-2.98% (inactive)
6,CC(CC(C)(C)C)CC(C)(C)CC(C)(C)C (stereo not drawn),-2.35% [at 35.3 µM] (inactive)
7,CN1CCN(C)CC1,-0.0843% (inactive)
8,CCOC(=O)[C@H](C)O,0.895% (inactive)
9,CC(=O)CC(N)=O,-7.7% (inactive)
10,CC(=O)[C@]1(O)Cc2c(O)c3c(c(O)c2[C@@H](O[C@H]2C[C@H](N)[C@H](O)[C@H](C)O2)C1)C(=O)c1ccccc1C3=O,25.2% [at 35.3 µM] (inactive)
11,COCCC(=O)OC,0.023% (inactive)
12,O=C(NCc1ncc(C(F)(F)F)cc1Cl)c1c(Cl)cccc1Cl,6.46% (inactive)
13,O=C1CCC/C=C\CCCCCCCCCC1,-2.33% (inactive)
14,Cc1cccc(C)c1C,-1.89% (inactive)
15,NC(=O)C1CO1 (stereo not drawn),-2.2% (inactive)
16,Nc1ccc(Cl)c([N+](=O)[O-])c1,-0.762% (inactive)
17,C=C(C)C1CCC(C)CC1O (stereo not drawn),-0.0459% (inactive)
